IDE inh – inhibitors of human insulin-degrading enzyme in cells | inhibition, % at 5.59 µM | 320,000 compounds, 0.41% hits | P14735 | AID 434962 | HEK cells, FAbetaB cleavage, fluorescence polarization;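 active = percent inhibition above the average of all tested compounds plus 3 SD, set per screening campaign, cut at about 16% in these data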;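 note: IDE supplied by intact live HEK cells; FP after avidin binding of uncleaved biotin substrate so inhibition keeps polarization high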
Target sequence (P14735 whole entry, looked up): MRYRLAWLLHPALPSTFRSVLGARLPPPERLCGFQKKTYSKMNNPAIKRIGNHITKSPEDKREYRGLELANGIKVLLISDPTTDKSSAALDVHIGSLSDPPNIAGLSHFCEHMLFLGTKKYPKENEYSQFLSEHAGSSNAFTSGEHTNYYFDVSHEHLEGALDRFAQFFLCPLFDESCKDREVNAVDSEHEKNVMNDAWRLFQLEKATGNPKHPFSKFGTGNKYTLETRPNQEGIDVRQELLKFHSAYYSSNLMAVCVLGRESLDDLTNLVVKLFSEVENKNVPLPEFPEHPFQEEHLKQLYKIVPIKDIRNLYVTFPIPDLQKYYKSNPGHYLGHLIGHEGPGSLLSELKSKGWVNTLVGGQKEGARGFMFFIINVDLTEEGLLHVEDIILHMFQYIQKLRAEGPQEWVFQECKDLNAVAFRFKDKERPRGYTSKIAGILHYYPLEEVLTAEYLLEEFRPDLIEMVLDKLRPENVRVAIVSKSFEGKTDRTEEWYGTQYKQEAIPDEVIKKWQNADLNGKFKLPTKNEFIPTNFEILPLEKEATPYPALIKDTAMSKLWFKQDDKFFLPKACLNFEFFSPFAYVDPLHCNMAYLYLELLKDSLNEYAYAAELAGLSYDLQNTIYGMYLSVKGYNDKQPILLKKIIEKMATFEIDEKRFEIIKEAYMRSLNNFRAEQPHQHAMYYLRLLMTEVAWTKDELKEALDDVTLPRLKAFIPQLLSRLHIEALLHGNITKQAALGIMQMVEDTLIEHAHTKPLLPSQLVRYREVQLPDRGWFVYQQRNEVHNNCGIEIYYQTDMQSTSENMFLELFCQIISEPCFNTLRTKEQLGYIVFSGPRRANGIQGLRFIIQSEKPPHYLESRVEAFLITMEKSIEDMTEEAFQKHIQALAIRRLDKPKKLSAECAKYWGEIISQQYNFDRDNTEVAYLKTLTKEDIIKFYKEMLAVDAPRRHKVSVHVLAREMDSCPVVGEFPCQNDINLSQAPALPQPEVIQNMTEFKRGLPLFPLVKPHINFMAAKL
Rpn11 inh – Rpn11 (human) deubiquitinase inhibition | AID 588493 | O00487 | 360,000 compounds, 0.59% hits | human 26S proteasome, Ub4-pepOG fluorescence polarization; 20S core pre-blocked with epoxomicin | inhibition, % at 20 µM;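 active = inhibition at 20 µM, scaled to each plate's controls, above about 33%, limit read from the data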
TPT1 inh – inhibitors of Candida albicans tRNA 2'-phosphotransferase TPT1; recombinant caTPT1, FP RNA substrate dephosphorylation; inhibition, % at 5 µM; 300,000 compounds, 0.81% hits;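 active = inhibition above the mean of all tested compounds plus 3 SD, set per screening campaign, cut at about 24% in these data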
Rin1-Abl PPI inh – human Rin1-Abl interaction inhibition; 360,000 compounds, 0.4% hits; inhibition, % at 7.35 µM; TR-FRET Rin1/Abl binding, biochemical; AID 588664; P00519+Q13671; in the data active = inhibition above about 5%, passing the limit was not always enough
Calb FLC – C. albicans growth modulation with fluconazole; C. albicans CaCi-2 (fluconazole-resistant clinical isolate) + fluconazole, Alamar Blue growth, 48 h; 300,000 compounds, 0.57% hits; growth inhibition, % (no concentration beside the values);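 active = growth inhibition above about 58% in most replicates, limit read from the data, passing the limit was not always enough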;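 note: all wells also contain fluconazole at 8 µg/ml as a sub-toxic cotreatment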
IDE cell activ – activators of human insulin-degrading enzyme in cells; activation, % at 5.96 µM; AID 493087; P14735; 340,000 compounds, 0.073% hits; HEK cells, FAbeta-B cleavage, fluorescence polarization; 0% vehicle, 100% cell-free pure enzyme wells;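 active = activation above the mean of all tested compounds plus 3 SD, set per screening campaign, cut at about 17% in these data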
A number is an active result. Most compounds without a hit are left out; they make up all but 2.3% or so of the library.

What do the screens show for `CC1=CNC(=O)CC(C)(C)C1`?
Rpn11 inh: inactive; Rin1-Abl PPI inh: inactive

Results for O=C(COc1ccc(F)cc1)Nc1nc(-c2ccccn2)cs1 ?
IDE inh: inactive; Rpn11 inh: inactive; TPT1 inh: inactive; Rin1-Abl PPI inh: inactive; Calb FLC: 90; IDE cell activ: inactive

How did Oc1ccccc1N=Cc1sc2ccccc2c1Cl do in these assays?
IDE inh: inactive; Rpn11 inh: inactive; TPT1 inh: inactive; Rin1-Abl PPI inh: inactive; Calb FLC: inactive; IDE cell activ: inactive

How did Nc1ccc(C(=O)c2cccs2)cc1[N+](=O)[O-] do in these assays?
IDE inh: inactive; Rpn11 inh: inactive; TPT1 inh: inactive; Rin1-Abl PPI inh: inactive; Calb FLC: 126; IDE cell activ: inactive

Results for c1ccc(C(c2c[nH]c3ccccc23)c2c[nH]c3ccccc23)nc1 ?
IDE inh: inactive; Rpn11 inh: inactive; TPT1 inh: inactive; Rin1-Abl PPI inh: inactive; Calb FLC: inactive; IDE cell activ: inactive

What do the screens show for `CCOc1ccc2c(S(=O)(=O)O)cccc2c1[N+](=O)[O-]`?
Rpn11 inh: inactive; Rin1-Abl PPI inh: inactive; IDE cell activ: inactive

What do the screens show for `CCCC(=O)NC(c1ccc(N(C)C)cc1)c1ccc2cccnc2c1O` (configuration not stated)?
IDE inh: inactive; Rpn11 inh: inactive; TPT1 inh: inactive; Rin1-Abl PPI inh: inactive; Calb FLC: 91.8; IDE cell activ: inactive

What do the screens show for `CCOC(=O)C1=C(c2ccccc2)NC(SCC(N)=O)=C(C#N)C1c1cccnc1` (configuration not stated)?
IDE inh: inactive; Rpn11 inh: inactive; TPT1 inh: inactive; Rin1-Abl PPI inh: inactive; Calb FLC: inactive; IDE cell activ: inactive

What do the screens show for `COc1ccc(/C=C/C(=O)Nc2ccc(S(=O)(=O)Nc3onc(C)c3C)cc2)cc1OC`?
IDE inh: inactive; Rpn11 inh: inactive; TPT1 inh: inactive; Rin1-Abl PPI inh: inactive; Calb FLC: inactive; IDE cell activ: inactive

How did NC(=O)c1c(NC(=O)c2ccncc2)sc2c1CCCC2 do in these assays?
IDE inh: inactive; Rpn11 inh: inactive; TPT1 inh: inactive; Rin1-Abl PPI inh: inactive; Calb FLC: 73; IDE cell activ: inactive

How did COc1ccc(/C=C(\C#N)C(=O)OCC(=O)NCc2ccc(Cl)cc2)cc1 do in these assays?
IDE inh: inactive; TPT1 inh: inactive; Calb FLC: inactive

How did CCN(CC(=O)Nc1ccc2c(c1)OCCO2)CC(=O)Nc1ccc(C)c([N+](=O)[O-])c1 do in these assays?
IDE inh: inactive; Rpn11 inh: inactive; Rin1-Abl PPI inh: inactive; IDE cell activ: inactive

Results for Cc1occc1C(=O)N/N=C/c1c(O)ccc2ccccc12 ?
IDE inh: inactive; Rpn11 inh: inactive; TPT1 inh: inactive; Rin1-Abl PPI inh: inactive; Calb FLC: inactive; IDE cell activ: inactive

How did Cc1ccc(C(=O)Nc2cccc(NC(=O)c3ccc(C)cc3)n2)cc1 do in these assays?
IDE inh: inactive; Rpn11 inh: inactive; TPT1 inh: inactive; Rin1-Abl PPI inh: inactive; Calb FLC: inactive

What do the screens show for `Oc1ccc(CN2CCN(Cc3ccccc3)CC2)c2cccnc12`?
IDE inh: inactive; Rpn11 inh: inactive; TPT1 inh: inactive; Rin1-Abl PPI inh: inactive; Calb FLC: 60; IDE cell activ: inactive

What do the screens show for `O=C(Cn1ncc2c1-c1ccccc1OC2)Nc1ccc(S(=O)(=O)N2CCCCC2)cc1`?
IDE inh: inactive; Rpn11 inh: inactive; TPT1 inh: inactive; Rin1-Abl PPI inh: 12.4; IDE cell activ: inactive

How did O=S(=O)(Nc1nc2ccccc2s1)c1ccc(Br)s1 do in these assays?
IDE inh: inactive; Rpn11 inh: inactive; TPT1 inh: inactive; Rin1-Abl PPI inh: inactive; Calb FLC: 89; IDE cell activ: inactive

How did CC(C)(C)C(=O)c1sc2nc(-c3cccs3)cc(C(F)(F)F)c2c1N do in these assays?
IDE inh: inactive; TPT1 inh: inactive; Rin1-Abl PPI inh: inactive; Calb FLC: inactive; IDE cell activ: inactive

Results for c1ccc(CSc2nnc(-c3cccs3)n2Cc2ccco2)cc1 ?
IDE inh: inactive; Rpn11 inh: inactive; TPT1 inh: inactive; Rin1-Abl PPI inh: inactive; Calb FLC: 121; IDE cell activ: inactive

Results for Cn1c(SCCOc2ccc(F)cc2)nnc1-c1ccncc1 ?
IDE inh: inactive; Rpn11 inh: inactive; TPT1 inh: inactive; Rin1-Abl PPI inh: inactive; Calb FLC: inactive; IDE cell activ: inactive

Results for O=C(CSc1nnc(Cn2c(=O)sc3ccccc32)n1-c1ccccc1)N1CCCC1 ?
IDE inh: inactive; Rpn11 inh: inactive; TPT1 inh: inactive; Rin1-Abl PPI inh: inactive; IDE cell activ: inactive

Results for CCCC(=O)NC(c1ccc(C(C)C)cc1)c1ccc2cccnc2c1O (configuration not stated) ?
IDE inh: inactive; Rpn11 inh: inactive; TPT1 inh: inactive; Rin1-Abl PPI inh: inactive; Calb FLC: 88.5; IDE cell activ: inactive

What do the screens show for `CC(C)(C)NC(=O)NC(=O)CN1CCN(c2ccccc2)CC1`?
IDE inh: inactive; Rpn11 inh: inactive; TPT1 inh: inactive; Rin1-Abl PPI inh: inactive; Calb FLC: inactive; IDE cell activ: inactive

How did CCCOC(=O)/C(=C\c1ccc([N+](=O)[O-])o1)NC(=O)c1ccccc1 do in these assays?
IDE inh: inactive; Rpn11 inh: inactive; TPT1 inh: inactive; Rin1-Abl PPI inh: inactive; Calb FLC: 89; IDE cell activ: inactive

How did Cc1ccc(Nc2nc(NCc3ccco3)c3ccccc3n2)cc1 do in these assays?
IDE inh: inactive; Rpn11 inh: inactive; TPT1 inh: inactive; Rin1-Abl PPI inh: inactive; Calb FLC: 92; IDE cell activ: inactive

Results for COC(=O)c1ccc(CSc2nnc(CNC(=O)c3ccc(OC)cc3)o2)o1 ?
IDE inh: inactive; Rpn11 inh: inactive; TPT1 inh: inactive; Rin1-Abl PPI inh: inactive; Calb FLC: inactive; IDE cell activ: inactive

Results for COc1ccc(C2C=C(c3ccc(Br)s3)Nc3ncnn32)cc1OC (configuration not stated) ?
IDE inh: 38.7; TPT1 inh: inactive; Calb FLC: inactive

How did O=C(O)CSc1cc(C(=O)c2ccccc2O)cn2c(=O)c3c(-c4ccccc4)csc3nc12 do in these assays?
IDE inh: inactive; Rpn11 inh: inactive; TPT1 inh: inactive; Rin1-Abl PPI inh: inactive; Calb FLC: inactive; IDE cell activ: inactive

Results for COc1cccc(/C=N/NC(=O)C(=O)Nc2ccccc2OC(F)(F)C(F)F)c1O ?
IDE inh: inactive; Rpn11 inh: inactive; TPT1 inh: inactive; Rin1-Abl PPI inh: inactive; Calb FLC: 108.9; IDE cell activ: inactive

How did CCOC(=O)N1CCN(c2nc(-c3ccc(F)cc3)cs2)CC1 do in these assays?
IDE inh: 16.8; Rpn11 inh: inactive; TPT1 inh: inactive; Rin1-Abl PPI inh: inactive; Calb FLC: inactive; IDE cell activ: inactive

Results for Cc1ccc(-n2nc3cc(C)c(N)cc3n2)cc1 ?
IDE inh: inactive; Rpn11 inh: inactive; TPT1 inh: inactive; Rin1-Abl PPI inh: inactive; Calb FLC: inactive; IDE cell activ: inactive

How did N=c1c2c(-c3ccccc3)c(-c3ccccc3)n(Cc3ccco3)c2ncn1Cc1ccccc1 do in these assays?
IDE inh: inactive; Rpn11 inh: inactive; TPT1 inh: inactive; Rin1-Abl PPI inh: inactive; Calb FLC: inactive; IDE cell activ: inactive

How did CC(C)c1ccc(OCC(=O)Nc2cccc(C(=O)Nc3ccccc3C(=O)O)c2)cc1 do in these assays?
IDE inh: inactive; Rpn11 inh: inactive; TPT1 inh: inactive; Rin1-Abl PPI inh: inactive; Calb FLC: 75.9; IDE cell activ: inactive

Screening data: PubChem, several laboratories
